Most compounds without a hit are left out; they make up all but 3.8% or so of the library.
697 NFkB inh – inhibitors of PMA/ionomycin-induced NF-kB reporter, 697 cells, primary screen, B-cell NF-kB inhibitor project, cell-based, luminescence, uHTS; AID 435022, 2010; 697 B-cell NF-kB luciferase reporter, 16 h; inhibition, % at 4 µM; 330,000 compounds, 0.33% hits; in the data active = inhibition above about 35%
Gli-Sufu antag – Gli-Sufu pathway antagonists, primary screen, luciferase luminescence, Sufu-KO-LIGHT cells, uHTS; Sufu-KO-LIGHT fibroblasts, Gli luciferase reporter luminescence; inhibition, % at 5 µM; 340,000 compounds, 0.74% hits; AID 588413, 2011;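 active = inhibition above about 55%, limit read from the data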;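 also: 0% = DMSO-treated cells and 100% = wells with medium but no cells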
Shn3 inh set2 – reduction of Shn3 3'UTR firefly luciferase signal, primary screen, Schnurri-3 inhibitor project, cell-based, Clone20 osteoblasts, set 2. Clone20 osteoblast Shn3 3'UTR firefly luciferase, 24 h. inhibition, % at 12.5 µM. 360,000 compounds, 0.52% hits. AID 588674, 2011;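 active = mean inhibition of at least 75% with every replicate also reaching 75%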;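 also: 0% = median of neutral control wells and 100% = pilot-screen positive control compound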
Mdm2 MdmX PPI – inhibitors of human Mdm2-MdmX association, primary screen, cell-based, luminescence, split luciferase, SaOS-2, uHTS; SaOS-2 split-luciferase Mdm2/MdmX complementation; AID 485346, 2010; Protein Mdm4 (Homo sapiens) + E3 ubiquitin-protein ligase Mdm2 (Homo sapiens), …; inhibition, % at 8 µM; 330,000 compounds, 3% hits;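 active = inhibition of at least 50% at 8 µM in the primary screen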
Target sequence (O15151 whole entry, looked up): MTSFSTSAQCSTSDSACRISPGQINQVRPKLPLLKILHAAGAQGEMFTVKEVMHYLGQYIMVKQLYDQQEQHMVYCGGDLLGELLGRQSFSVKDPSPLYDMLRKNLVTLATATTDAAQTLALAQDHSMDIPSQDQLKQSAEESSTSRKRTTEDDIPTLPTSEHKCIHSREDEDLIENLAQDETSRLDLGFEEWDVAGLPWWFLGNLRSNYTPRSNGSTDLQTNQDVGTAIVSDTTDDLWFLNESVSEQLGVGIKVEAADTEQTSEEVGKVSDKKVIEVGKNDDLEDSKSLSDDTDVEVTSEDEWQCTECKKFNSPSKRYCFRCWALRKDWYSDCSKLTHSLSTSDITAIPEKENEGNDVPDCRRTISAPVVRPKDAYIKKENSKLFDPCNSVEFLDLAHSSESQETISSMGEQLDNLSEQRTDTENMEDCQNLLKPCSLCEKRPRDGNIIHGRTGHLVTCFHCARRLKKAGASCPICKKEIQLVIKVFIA
Target sequence (Q00987 whole entry, looked up): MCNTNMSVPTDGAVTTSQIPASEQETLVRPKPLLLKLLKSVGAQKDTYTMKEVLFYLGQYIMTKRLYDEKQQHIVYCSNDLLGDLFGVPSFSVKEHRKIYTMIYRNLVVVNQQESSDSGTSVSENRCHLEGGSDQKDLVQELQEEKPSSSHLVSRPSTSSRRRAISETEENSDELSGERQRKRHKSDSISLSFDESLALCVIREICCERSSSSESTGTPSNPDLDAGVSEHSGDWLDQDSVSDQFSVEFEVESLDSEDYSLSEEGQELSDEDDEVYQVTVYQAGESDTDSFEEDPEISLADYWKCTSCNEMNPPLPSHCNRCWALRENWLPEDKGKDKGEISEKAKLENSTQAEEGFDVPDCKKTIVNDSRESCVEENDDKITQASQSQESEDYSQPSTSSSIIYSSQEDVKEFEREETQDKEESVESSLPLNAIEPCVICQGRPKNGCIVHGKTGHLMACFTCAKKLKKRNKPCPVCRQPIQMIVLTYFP
Jurkat NFkB inh – inhibitors of induced NF-kB luciferase reporter, primary screen, TCR NF-kB activation inhibitor project, cell-based, luminescence, uHTS | 330,000 compounds, 0.53% hits | Jurkat, PMA/ionomycin-induced NF-kB luciferase reporter | inhibition, % at 4 µM; in the data active = inhibition above about 50%
Mdm2-MdmX conf – Mdm2-MdmX complex disruptors, retested hits, confirmation, luminescence, single concentration. shares compounds with Mdm2 MdmX PPI. Mdm2-MdmX binding, luminescent assay. inhibition, % at 8 µM. 10,000 compounds, 55% hits. AID 489028, 2010; in the data active = inhibition above about 40%
FLuc counter – full-length luciferase signal inhibition, confirmation, counter-screen for Mdm2/MdmX interaction inhibitor project, cell-based, single concentration, SaOS-2. inhibition, % at 8 µM. AID 504607, 2011. SaOS-2 full-length luciferase counterscreen, luminescence. 6,200 compounds, 77% hits. shares compounds with Mdm2 MdmX PPI;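 active = mean inhibition at 8 µM reaching about 37%, which flags the compound as non-specific, limit read from the data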;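 also: p53-null SaOS-2 cells with luciferase driven by a doxycycline-inducible promoter; compound on cells about two nights before reading with doxycycline added after day one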
Numbers without * were called inactive; . = no result shown.

SMILES	697 NFkB inh	Gli-Sufu antag	Shn3 inh set2	Mdm2 MdmX PPI	Jurkat NFkB inh	Mdm2-MdmX conf	FLuc counter
COc1cc(-c2nc3cnccn3c2Nc2ccccc2)ccc1O	6.0	3.7	-11.9	56.8*	-12.6	38.2	94.1*
Cc1ccc(CN2CC(C(=O)Nc3ncc(C)s3)CC2=O)cc1 (stereo not given)	-0.9	-35.1	-10.3	60.7*	3.8	59.2*	65.7*
CC(NC(=S)Nc1ccc(OC(F)F)c(Cl)c1)C(C)(C)C (stereo not given)	-29.1	-2.9	-10.4	57.8*	2.2	16.2	.
COCCn1c(-c2ccccc2)csc1=Nc1cccnc1	-16.2	17.3	35.9	3.0	14.2	.	.
Cc1nn(CC(=O)Nc2ccc3c(c2)oc2ccccc23)c(=O)c2ccccc12	24.0	1.8	-8.2	77.1*	-5.3	14.5	.
O=P1(NC2CCCC2)OCC2(CO1)COP(=O)(NC1CCCC1)OC2 (stereo not given)	.	4.6	-4.7	.	.	.	.
CC(C)c1ccc(N(CC(=O)NC2CCCC2)C(=O)CCC(=O)Nc2nccs2)cc1	-12.1	5.4	18.1	0.0	-5.2	.	.
CNc1ccccc1C(=O)OC(C)C(=O)Nc1ccc(Cl)cn1 (stereo not given)	4.7	-10.4	-6.6	91.5*	-4.1	83.2*	112.7*
CCCCCCCCCC(=O)N[C@@H]1c2cc(OC)c(OC)cc2C[C@H]1OCc1ccccc1	-79.0	-3.6	-10.2	89.4*	.	69.2*	35.8
O=C(CN(C(=O)CCC(=O)Nc1nccs1)c1cccc(F)c1)NCC1CCCO1 (stereo not given)	22.3	6.9	4.0	21.0	-3.0	.	.
CCC(=O)Nc1ccc(-c2ccc(NC(=O)CC)c(OC)c2)cc1OC	10.2	-10.5	-9.0	7.3	-8.2	.	.
CCCC(=O)N1CCCC(c2cc(C(=O)NCc3ccccc3)no2)C1 (stereo not given)	.	.	21.4	.	.	.	.
COc1cccc(-c2cc(C(=O)NCC3CCCO3)c3cc(Br)cc(C)c3n2)c1 (stereo not given)	-16.7	11.2	1.7	30.4	-14.1	.	.
O=C(O)c1cccc(Nc2nc3ccccc3nc2NS(=O)(=O)c2ccc(F)cc2)c1	-3.1	-17.7	-21.9	22.5	-7.5	.	.
Cc1cc(C)nc(N/C(=N\S(=O)(=O)Cc2ccccc2)Nc2ccccc2Br)n1	-53.1	8.2	24.5	51.7*	6.3	55.2*	104.1*
Clc1ccc(CSc2ccc(-c3ccccn3)nn2)cc1	-37.6	-45.4	-24.2	60.4*	-43.8	59.6*	43.4*
Cc1cc(-c2nnc3n2N=C(c2ccc(-c4ccccc4)cc2)CS3)n[nH]1	9.5	14.8	-3.4	69.7*	3.0	12.2	.
CC1CCN(C(=O)C2CCN(C(=O)c3cc4sccc4n3Cc3ccc(F)cc3)CC2)CC1	-33.0	-1.4	28.9	18.8	8.3	.	.
O=C(NNC(=O)c1ccccc1OCc1ccccc1)c1ccccc1F	-36.5	-2.4	-30.8	-11.1	-14.2	.	.
O=C(CCN1CCN(c2ccccc2)CC1)NNC(=O)c1ccccc1	.	.	11.7	.	.	.	.
CC(Sc1nnc(Nc2ccccc2)s1)C(=O)Nc1nc(-c2ccccc2)cs1 (stereo not given)	-21.6	-12.7	5.7	65.5*	-37.0	71.5*	101.1*
COc1ccc2cc(C(N)=O)c(=Nc3ccc(C)cc3)oc2c1	-37.6	-15.2	-56.5	54.0*	-2.8	46.4*	35.2
O=C(c1ccc(Cl)c(Cl)c1)N1CCC(=O)N(C(COCc2cccc(C(F)(F)F)c2)Cc2ccccc2)CC1 (stereo not given)	-1.8	8.3	-0.9	50.7*	0.0	21.2	.
CCc1cc(=O)oc2cc3occ(C)c3cc12	-2.8	-8.8	22.3	14.9	7.1	.	.
COC(=O)C1=C(C)Nc2nc3ccccc3n2C1c1cc(OC)c(OC)c(OC)c1 (stereo not given)	25.1	26.3	-1.7	51.6*	-10.0	45.5*	95.8*
SMILES	697 NFkB inh	Gli-Sufu antag	Shn3 inh set2	Mdm2 MdmX PPI	Jurkat NFkB inh	Mdm2-MdmX conf	FLuc counter
C/C(=N\NC(=O)Cc1ccc(Cl)cc1)c1ccc(F)cc1	-2.1	-2.1	36.6	4.0	-0.9	.	.
CN(C)S(=O)(=O)c1cccc(NC(=O)CSc2cccc3cccnc23)c1	2.9	16.9	12.6	97.5*	2.5	48.7*	17.4
CSc1ccc(CNC(=O)C(C)n2nc(C)c3c(C)n(-c4ccccc4)nc3c2=O)cc1 (stereo not given)	7.7	-3.1	12.9	12.5	-0.8	.	.
Cc1sc2nc(SCC(=O)NCc3ccco3)n(CCc3ccccc3)c(=O)c2c1C	-5.6	22.2	71.1	62.9*	-4.7	25.1	.
CCOc1ccc(C2=Nn3c(nnc3-c3ccc(OC)cc3)SC2)cc1	.	12.6	22.0	.	.	.	.
COC(=O)c1cc2sccc2n1Cc1nc(-c2ccc(OC)cc2)oc1C	-13.7	3.5	24.7	68.2*	-18.5	28.4	.
O=C(Nc1nc2ccc(F)cc2s1)C1CCN(S(=O)(=O)c2cc([N+](=O)[O-])ccc2Cl)CC1	-108.3	33.8	65.0	88.2*	27.1	78.3*	25.5
COc1ccc(OC)c(NC(=O)CN(c2ccc(C)cc2)S(=O)(=O)c2c(C)noc2C)c1	9.7	6.6	7.4	6.0	-4.2	.	.
Cc1ccc(Cn2c(C(CO)Nc3nc(-c4ccc(F)cc4)cs3)nc3ccccc32)cc1 (stereo not given)	9.1	17.9	26.6	60.3*	-4.3	29.1	.
Cc1nc2sc(C(N)=O)c(N)c2c(C)c1CC(=O)c1ccccc1	-3.5	-58.6	-16.4	57.5*	22.8	62.2*	31.4
COc1ccc(-c2sc3ccc(N4CCOCC4)cc3c2C#CC2(O)CCCCC2)cc1	-10.3	2.3	-2.9	75.9*	8.4	10.0	.
Cc1cccc(C)c1NC(=O)CNC(=O)c1c(C)nn(-c2ccccc2)c1Cl	13.9	0.3	17.6	27.7	-3.7	.	.
CCn1nc(C)c(C(=O)Nc2cc(Oc3ccc(Cl)cc3)cc([N+](=O)[O-])c2)c1C	13.7	1.4	11.5	56.9*	4.3	45.1*	52.7*
CCSc1nc(-c2ccccc2)c2cc(Cl)ccc2n1	2.0	-2.0	7.6	21.1	0.5	.	.
CSc1ccccc1C(=O)N1CCC2(CC1)CC(=O)c1ccccc1O2	-10.5	6.2	13.4	31.8	18.8	.	.
